Compound in this experiment: Nc1nc2c(ncn2[C@@H]2O[C@H](COP(=O)(O)OP(=O)(O)OP(=O)(O)O)[C@@H](O)[C@H]2O)c(=O)[nH]1 [guanosine triphosphate]
Briefly: NP40-soluble protein abundance relative to vehicle (solubility fold change) (ratio); higher = more soluble protein in presence of GTP. Here is the method:
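Solubility proteome profiling in Jurkat crude lysate. Lysate was treated with Mg-GTP (0.1-10 mM) for 10 min at room temperature and 3 min at 37 °C, then solubilised with 0.8% NP40 and benzonase, followed by ultracentrifugation. Proteins were quantified by TMT10 LC-MS/MS; the value is the NP40-soluble abundance relative to the NP40-processed vehicle, from 3 independent experiments.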

± gives the standard deviation of the averaged measurements. Targets with the largest changes are over-represented here; the source holds about 5,400 in all.

Sequence of UniProt Q9HCD5 (Q9HCD5 whole entry): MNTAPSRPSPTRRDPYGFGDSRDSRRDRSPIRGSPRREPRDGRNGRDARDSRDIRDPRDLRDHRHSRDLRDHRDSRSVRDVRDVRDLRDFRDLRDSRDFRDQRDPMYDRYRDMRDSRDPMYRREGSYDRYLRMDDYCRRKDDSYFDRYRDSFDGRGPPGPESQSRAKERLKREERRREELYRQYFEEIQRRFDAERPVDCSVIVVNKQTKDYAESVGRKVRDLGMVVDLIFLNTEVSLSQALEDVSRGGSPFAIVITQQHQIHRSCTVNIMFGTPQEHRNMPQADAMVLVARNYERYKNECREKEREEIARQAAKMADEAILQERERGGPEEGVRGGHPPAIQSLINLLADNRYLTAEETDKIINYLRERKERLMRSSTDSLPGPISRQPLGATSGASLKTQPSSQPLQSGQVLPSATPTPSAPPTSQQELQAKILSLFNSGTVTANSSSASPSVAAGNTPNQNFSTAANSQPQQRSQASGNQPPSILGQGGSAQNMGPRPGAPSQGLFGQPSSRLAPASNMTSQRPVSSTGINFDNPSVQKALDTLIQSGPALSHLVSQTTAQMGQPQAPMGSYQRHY
Sequence of UniProt Q03519 (Q03519 whole entry, one chain of several): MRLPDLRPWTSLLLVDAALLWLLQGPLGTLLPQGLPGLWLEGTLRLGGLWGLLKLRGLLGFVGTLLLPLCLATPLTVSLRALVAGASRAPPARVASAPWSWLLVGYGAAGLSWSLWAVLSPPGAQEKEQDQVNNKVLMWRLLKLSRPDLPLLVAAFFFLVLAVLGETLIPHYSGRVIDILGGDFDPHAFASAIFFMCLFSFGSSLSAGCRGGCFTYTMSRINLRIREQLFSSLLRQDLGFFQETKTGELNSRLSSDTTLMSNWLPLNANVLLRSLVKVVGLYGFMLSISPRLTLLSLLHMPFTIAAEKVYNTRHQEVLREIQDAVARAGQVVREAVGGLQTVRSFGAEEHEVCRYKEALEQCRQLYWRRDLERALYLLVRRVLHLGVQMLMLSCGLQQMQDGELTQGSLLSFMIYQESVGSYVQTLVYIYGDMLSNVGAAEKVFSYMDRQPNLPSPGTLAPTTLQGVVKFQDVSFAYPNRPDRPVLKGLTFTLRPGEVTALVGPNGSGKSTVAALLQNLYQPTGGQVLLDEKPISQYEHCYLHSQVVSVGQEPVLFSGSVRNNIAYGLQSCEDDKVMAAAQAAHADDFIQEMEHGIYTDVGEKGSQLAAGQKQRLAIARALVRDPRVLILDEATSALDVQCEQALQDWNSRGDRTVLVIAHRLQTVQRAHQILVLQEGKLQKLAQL
Sequence of UniProt Q9BSF4 (Q9BSF4 whole entry): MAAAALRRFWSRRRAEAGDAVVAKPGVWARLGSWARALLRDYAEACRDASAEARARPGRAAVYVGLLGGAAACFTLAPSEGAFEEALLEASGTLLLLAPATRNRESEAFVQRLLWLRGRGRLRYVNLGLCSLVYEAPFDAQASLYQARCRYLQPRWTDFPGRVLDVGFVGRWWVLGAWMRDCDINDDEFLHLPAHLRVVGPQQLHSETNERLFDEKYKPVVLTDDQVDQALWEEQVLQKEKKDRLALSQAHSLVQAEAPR
Sequence of UniProt Q9Y333 (Q9Y333 whole entry): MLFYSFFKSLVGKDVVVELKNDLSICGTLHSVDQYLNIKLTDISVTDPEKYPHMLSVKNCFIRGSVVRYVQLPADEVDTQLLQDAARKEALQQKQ
Sequence of UniProt Q9HA64 (Q9HA64 whole entry): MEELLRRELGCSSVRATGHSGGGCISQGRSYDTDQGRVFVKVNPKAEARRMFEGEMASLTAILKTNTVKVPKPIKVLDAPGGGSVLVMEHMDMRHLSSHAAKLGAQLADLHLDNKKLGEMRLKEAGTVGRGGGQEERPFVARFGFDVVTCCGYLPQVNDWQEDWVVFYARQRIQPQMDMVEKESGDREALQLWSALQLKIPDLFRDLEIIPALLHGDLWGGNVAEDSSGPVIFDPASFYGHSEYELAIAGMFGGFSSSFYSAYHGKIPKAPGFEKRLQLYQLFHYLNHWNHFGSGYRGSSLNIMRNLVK

On to FN3KRP (UniProt Q9HA64), for which the NP40-soluble protein abundance is, setting by setting: (concentration: 0.1mM) 0.9717 ± 0.0097; (concentration: 0.5mM) 0.991 ± 0.014; (concentration: 1mM) 0.927 ± 0.032; (concentration: 2mM) 0.913 ± 0.061; (concentration: 4mM) 0.905 ± 0.042; (concentration: 6mM) 0.884 ± 0.031. For the same target, the NP40-soluble protein abundance was 0.89 ± 0.047 (concentration: 8mM) and 0.868 ± 0.051 (concentration: 10mM).
Take NCOA5 (UniProt Q9HCD5): the NP40-soluble protein abundance (concentration: 0.1mM) amounted to 1.03 ± 0.053; the NP40-soluble protein abundance (concentration: 0.5mM) came out at 1 ± 0.028; the NP40-soluble protein abundance (concentration: 1mM) turned out to be 1.084 ± 0.0085; the NP40-soluble protein abundance (concentration: 2mM) was 1.22 ± 0.043; the NP40-soluble protein abundance (concentration: 4mM) was 1.58 ± 0.053; the NP40-soluble protein abundance (concentration: 6mM) turned out to be 1.81 ± 0.059. In addition, the NP40-soluble protein abundance was found to be 2.15 ± 0.18 (concentration: 8mM) and 2.4 ± 0.19 (concentration: 10mM).
Take UniProt Q9Y333: the NP40-soluble protein abundance reads like this: (concentration: 0.1mM) 0.946 ± 0.08; (concentration: 0.5mM) 0.98 ± 0.11; (concentration: 1mM) 0.973 ± 0.091; (concentration: 2mM) 0.939 ± 0.1; (concentration: 4mM) 0.887 ± 0.12; (concentration: 6mM) 0.989 ± 0.13. Moreover, the NP40-soluble protein abundance (concentration: 8mM) was determined as 0.962 ± 0.089 and the NP40-soluble protein abundance (concentration: 10mM) is 0.963 ± 0.059.
For X5CMH5 (UniProt Q03519), the NP40-soluble protein abundance reads like this: (concentration: 0.1mM) 1.09 ± 0.036; (concentration: 0.5mM) 1.08 ± 0.054; (concentration: 1mM) 0.978 ± 0.028; (concentration: 2mM) 1.01 ± 0.085; (concentration: 4mM) 0.976 ± 0.063; (concentration: 6mM) 0.951 ± 0.051. Further, the NP40-soluble protein abundance (concentration: 8mM) was 0.934 ± 0.015 and the NP40-soluble protein abundance (concentration: 10mM) is 0.918 ± 0.065.
Turning to UniProt Q9BSF4, the NP40-soluble protein abundance by setting is: (concentration: 0.1mM) 1.16 ± 0.16; (concentration: 0.5mM) 1.09 ± 0.11; (concentration: 1mM) 1.12 ± 0.085; (concentration: 2mM) 1.11 ± 0.027; (concentration: 4mM) 1.18 ± 0.091; (concentration: 6mM) 1.17 ± 0.037. Also, the NP40-soluble protein abundance came out at 0.972 ± 0.071 (concentration: 8mM) and 0.97875 ± 0.0002 (concentration: 10mM).

For the origin of these results see the supplement of paper PMC6411743.
